Data on 40 molecules can be found in PubChem BioAssay (NCATS).

The structures appear in SMILES notation. Inconclusive results are not listed. Active and inactive are the calls of the source. Calls come from the whole dose curve; as a rule, active = well fitted inhibition curve with a large enough effect; inconclusive = small, poorly fitted or top-dose-only effect; inactive = no such curve, though single readings can be large or run the other way.
% is set by controls: 0 for no effect and ±100 for the full control effect; potency is the fitted concentration of half-maximal effect.

Chain of Cytochrome P450 3A4 (Homo sapiens) (P08684 whole entry, looked up): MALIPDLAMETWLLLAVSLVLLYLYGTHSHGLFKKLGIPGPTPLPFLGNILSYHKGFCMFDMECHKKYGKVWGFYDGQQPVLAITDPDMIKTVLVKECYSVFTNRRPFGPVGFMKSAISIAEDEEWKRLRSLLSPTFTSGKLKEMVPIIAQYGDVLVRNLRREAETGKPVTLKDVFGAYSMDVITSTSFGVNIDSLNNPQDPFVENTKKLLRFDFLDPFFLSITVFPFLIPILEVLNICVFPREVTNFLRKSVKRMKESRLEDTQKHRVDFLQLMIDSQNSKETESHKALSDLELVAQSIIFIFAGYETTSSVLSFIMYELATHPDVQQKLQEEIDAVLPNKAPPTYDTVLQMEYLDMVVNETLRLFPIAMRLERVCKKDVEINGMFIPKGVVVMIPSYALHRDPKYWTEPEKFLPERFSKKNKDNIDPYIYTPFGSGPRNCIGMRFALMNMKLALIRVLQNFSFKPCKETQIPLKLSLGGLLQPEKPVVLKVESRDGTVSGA

The target of the assay is Cytochrome P450 3A4 (Homo sapiens) (UniProt P08684). Description: qHTS Assay for Inhibitors and Substrates of Cytochrome P450 3A4 (AID 884). Note: nearly all actives have a fitted effect of over 50% in size. The settings on record: recombinant CYP3A4, Luciferin-PPXE luminescence; series mostly up to 57.1 µM; activity change, negative = inhibition: at the top concentration. The method, boiled down:
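20 nM human CYP3A4 with 25 uM Luciferin-PPXE (at KM) in 200 mM KPO4, preincubated 10 min with compound; NADPH regeneration started a 60 min RT reaction. Luciferin detected by luminescence, normalized to 57 uM ketoconazole as full inhibition.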
In general terms: qHTS replaces the single test concentration by a dilution series.
On to `OB(O)c1cc2ccccc2o1`, for which the “activity change, negative = inhibition” value was -10.3% (inactive).
The same measure, in the same setting: in the case of `Nc1cccc(B(O)O)c1` it was -20.1% (inactive).
Still for that read-out and setting: with `COC(=O)c1ccc(C23CC4(C2)[C@H](CN(Cc2ccc(-c5ccccc5)cc2)[C@@H]4c2ccccc2)C3c2ccccc2)cc1` (stereo not given in full) the figure was -26.6% (inactive); with `COc1ccc(B(O)O)cc1`, -3.45% (inactive).
Regarding `COC(=O)[C@@H]1C[C@H]2CC[C@H](O)C[C@H]2N1Cc1ccccc1OC(=O)c1cccs1`, the Potency was 2.51 µM (active).
Consider `CN(C)/C=N/c1cc(=O)[nH]c(=O)n1CC1CC1`, for which the “activity change, negative = inhibition” value is -3.92% (inactive).
Still for that read-out and setting: with `OB(O)c1ccc(B(O)O)cc1` the figure was -24.2% (inactive); with `CC(Cc1ccccc1)C(=O)N(C)Cc1ccccc1` (stereo not given), -15.9% (inactive).
Still for that read-out and setting: in the case of `COC(=O)[C@@H]1C[C@@]2(O)[C@H](O)[C@H](O)[C@H](O)C[C@H]2N1Cc1ccc(C(C)(C)C)cc1` it was -27.1% (inactive).
Same read-out and setting: in the case of `OB(O)c1ccc(Br)cc1` it was -29.4% (inactive).
As to `CN(C)c1nc(N)c(C(=O)Nc2cccnc2)nc1Cl`, the “activity change, negative = inhibition” value is -45.9% (inactive).
On the same count and under the same terms, with `N#Cc1ccc(C23CC4(C2)[C@H](CN(Cc2ccc(-c5ccccc5)cc2)[C@@H]4c2ccccc2)C3c2ccc(Cl)nc2)cc1` (stereo not given in full) the figure was -29.1% (inactive); with `Cn1c(=O)c(C(=O)COC(=O)c2cc(-c3ccccc3)nc3ccccc23)c(N)n(Cc2ccccc2)c1=O`, -23.5% (inactive).
For `COC(=O)[C@@H]1C[C@@]2(O)[C@H](O)[C@H](O)[C@H](O)C[C@H]2N1Cc1ccc(N2CCOCC2)cc1`, the “activity change, negative = inhibition” value was -19.1% (inactive).
The same measure, in the same setting: with `O=C(O)c1cc(C(F)(F)F)nc2ccccc12` the figure was -23.6% (inactive); with `OB(O)c1cc2ccccc2s1`, -8.26% (inactive).
The same measure, in the same setting: in the case of `CCC1=C2CC[C@H]3C(=O)N(C)C(=O)[C@H]3[C@H]2[C@@]2(C)C(=O)N(CC3CC3)C(=O)N2C1=O` it was -23.7% (inactive).
For `Cn1c(=O)c(C(=O)COC(=O)c2cc(-c3ccco3)nc3ccccc23)c(N)n(CC2CC2)c1=O`, the Potency is 7.94 µM (active).
For the molecule `CCCCCCCCCCCCCCCCCC(=O)NCCc1ccc(O)c(O)c1`, the “activity change, negative = inhibition” value was -12.8% (inactive).
With `O=C(O)c1cc(-c2ccco2)nc2ccccc12`, the “activity change, negative = inhibition” value was -26.4% (inactive).
Still for that read-out and setting: in the case of `CN1CCN(C(=O)c2nc3ccc(Cl)cc3[nH]2)CC1` it was -19% (inactive); in that of `CN(C)/C=N/c1cc(=O)[nH]c(=O)n1Cc1ccccc1`, -4.96% (inactive); in that of `COC(=O)[C@@H]1C[C@@]2(O)[C@H](O)[C@H](O)[C@H](O)C[C@H]2N1C/C=C/c1ccccc1`, -16.6% (inactive).
Same read-out and setting: with `CCC1=C2CC[C@H]3C(=O)N(c4ccccc4)C(=O)[C@H]3[C@H]2[C@@]2(C)C(=O)N(Cc3ccccc3)C(=O)N2C1=O` the figure was -54% (inactive); with `CC1=C(C(=O)OCc2ccccc2)C(C2CC2)NC(=O)N1CCCCCC(=O)O` (stereo not given), -19.6% (inactive).
The same measure, in the same setting: with `CCCCCCCCCCCCCCCC(=O)NCCc1ccc(O)c(O)c1` the figure was -24.9% (inactive); with `Cc1cc(C(=O)O)sc1C(N)C(=O)O` (stereo not given), -25.7% (inactive).
As for `C[C@@]1(O)C(O)[C@@H](CO)O[C@H]1n1cnc2c(NC3CCCC3)nc(Cl)nc21` (stereo not given in full), the “activity change, negative = inhibition” value was -29.2% (inactive).
The same measure, in the same setting: in the case of `COC(=O)[C@@H]1C[C@@]2(O)[C@@H](O)[C@@H](O)[C@@H](O)C[C@H]2N1Cc1ccc(C(F)(F)F)cc1` it was -34.5% (inactive).
Regarding `O=[N+]([O-])c1ccccc1S(=O)(=O)NCC1CCC(CNCC2CCc3ccccc3C2)CC1` (stereo not given), the “activity change, negative = inhibition” value is -1.89% (inactive).
Same read-out and setting: in the case of `NC(=O)NCc1ccccc1` it was -3.44% (inactive); in that of `Cn1c(N)c(C(=O)COC(=O)c2cc(C(F)(F)F)nc3c(C(F)(F)F)cccc23)c(=O)n(C)c1=O`, -12.2% (inactive); in that of `CN(C)/C=N/c1cc(=O)n(C)c(=O)n1CC1CC1`, -22.2% (inactive).
On the same count and under the same terms, with `COc1cc(/C=C/C(=O)N2CCCCC2=O)cc(OC)c1OC` the figure was -22% (inactive); with `COC(=O)[C@@H]1C[C@H]2CC[C@H](O)C[C@H]2N1Cc1ccc(N2CCN(C)CC2)cc1`, -20.9% (inactive).
Still for that read-out and setting: in the case of `N#Cc1ccc(C23CC4(C2)[C@H](CN(Cc2ccc(C(F)(F)F)cc2)[C@@H]4c2ccccc2)C3c2ccc(C(F)(F)F)cc2)cc1` (stereo not given in full) it was -26.7% (inactive); in that of `CC(C)Cn1c(N)c(C(=O)COC(=O)c2cc(C3CC3)nc3ccccc23)c(=O)n(C)c1=O`, -20.4% (inactive).
Regarding `COC(=O)[C@@H]1C[C@@]2(O)[C@H](O)[C@H](O)[C@H](O)C[C@H]2N1Cc1cccc2ccccc12`, the “activity change, negative = inhibition” value is -29.9% (inactive).
On the same count and under the same terms, in the case of `C=CCN1CCc2c(cc(O)c(O)c2Cl)C(c2cccc(C)c2)C1` (stereo not given) it was -23.2% (inactive).
On to `CCC1=C(OC(=O)N(CC)CC)N2C(=O)OC(=NCC3CC3)[C@]2(C)[C@H]2C1=CC[C@H]1C(=O)N(CC)C(=O)[C@H]12`, for which the Potency is 3.98 µM (active).
